# Compounds with a hit are over-represented: about 22% of the library has one in this group of screens.
# E-sel TNF inh – TNF alpha driven E-selectin expression inhibition. AID 1246. inhibition, % at 2 µM. HUVEC TNFa-induced E-selectin immunofluorescence, high content. 0.71% of 120,000 active;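 active means inhibition above the batch mean plus 3 SD, and confirmed as a hit on visual image review, cut at about 43% in these data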;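 further: 0% = TNF-stimulated DMSO wells and 100% = unstimulated control wells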
# CYP2C19 inh – human CYP2C19 inhibition; 21% of 96,000 active; CYP2C19 Supersomes, luciferin-H EGE luminescence, 30 min; inhibition, % at 5 µM;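 active means CYP2C19 inhibition above a set limit at 5 µM in the primary screen, cut at about 50% in these data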;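 further: plate controls were negative control wells for no effect and 2.5 mM tranylcypromine positive control for full effect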
# Target sequence (P33261 whole entry, looked up): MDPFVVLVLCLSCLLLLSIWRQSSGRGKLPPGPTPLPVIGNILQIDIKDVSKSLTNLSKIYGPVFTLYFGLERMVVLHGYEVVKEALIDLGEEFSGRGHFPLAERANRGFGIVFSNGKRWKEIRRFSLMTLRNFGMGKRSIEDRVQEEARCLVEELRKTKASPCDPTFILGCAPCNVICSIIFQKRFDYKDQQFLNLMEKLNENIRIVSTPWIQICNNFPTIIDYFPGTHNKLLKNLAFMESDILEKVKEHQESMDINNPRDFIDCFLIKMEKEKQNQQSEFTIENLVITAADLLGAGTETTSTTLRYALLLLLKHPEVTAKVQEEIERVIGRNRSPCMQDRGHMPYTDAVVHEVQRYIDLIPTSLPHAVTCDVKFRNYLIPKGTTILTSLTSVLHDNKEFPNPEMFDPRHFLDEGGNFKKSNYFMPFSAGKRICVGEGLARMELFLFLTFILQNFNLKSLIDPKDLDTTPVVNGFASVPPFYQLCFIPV
# CYP2C9 act – CYP2C9 (human) activation. recombinant CYP2C9, luciferin-H conversion, luminescence; stronger effect = higher value; factor 1 = untreated enzyme, 0 = blocked. activation factor at 5 µM. AID 1024. 1.4% of 96,000 active. P11712;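 active means activation factor of 2 or more for CYP2C9 at a 5 µM dose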;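 further: 0 = sulfaphenazole-blocked wells and 1 = vehicle-only wells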
# cytoskel mod – alters cytoskeleton assembly in HUVEC cells | HUVEC TNFa F-actin phalloidin imaging, high content | inhibition, % at 2 µM | 0.18% of 91,000 active | AID 836;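 active means inhibition above the batch mean plus 3 SD and confirmed as a hit by visual image inspection, cut at about 30% in these data, passing the limit was not always enough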
# CYP2C9 inh – blocks human cytochrome P450 2C9 | P11712 | CYP2C9 Supersomes, luciferin-H conversion, luminescence | inhibition, % at 5 µM | 20% of 96,000 active | AID 777;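 active means blocking of liver enzyme CYP2C9 beyond about 50% at 5 µM, limit read from the data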
# CYP2C19 activ – activators of human cytochrome P450 2C19. P33261. recombinant CYP2C19, luciferin-H EGE luminescence; stronger effect = higher value; 0 = fully inhibited enzyme, 1 = untreated enzyme. activation factor at 5 µM. 96,000 tested, under 10 active. AID 1025;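 active means activation factor of at least 2 at 5 µM in the primary screen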;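 further: 0 = wells with 2.5 mM tranylcypromine and 1 = vehicle-only wells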
# Active calls of the source: *; . = no result shown.
SMILES,E-sel TNF inh,CYP2C19 inh,CYP2C9 act,cytoskel mod,CYP2C9 inh,CYP2C19 activ
COc1ccc(-c2cnn(-c3ccccc3)c2N)cc1OC,-6,30,2.2*,.,-120,0.7
Cc1c(N/C=C/C(=O)c2ccc(Cl)cc2)c(=O)n(-c2ccccc2)n1C,17,18,0.9,-1,11,0.8
CCOC(=O)Cc1csc(NS(=O)(=O)Cc2ccccc2)n1,26,1,0.2,6,77*,1
COc1cccc(C2CC(c3ccc(C)cc3)n3ncnc3N2)c1 (stereo not drawn),.,97*,0.4,10,63*,0
Cc1nn(C)c(Oc2ccccc2)c1CCNS(=O)(=O)c1ccccc1,.,92*,0.5,.,46,0.1
Cc1n[nH]c(=O)n1-c1cccc(C(F)(F)F)c1,4,-7,1,-27,1,1.1
O=C(NCc1ccco1)C1CC2CCC1C2 (stereo not drawn),-4,26,1,11,2,0.7
COCCNC(=O)COc1ccc(Br)cc1Cl,-7,40,1,8,3,0.6
Cn1c(=O)oc2cc(S(=O)(=O)N3CCN(Cc4ccc5c(c4)OCO5)CC3)ccc21,.,25,0.7,12,30,0.7
c1ccc(CNc2ccc3ccccc3n2)nc1,-11,75*,1.1,.,-13,0.2
CCCSc1nnc(-c2c[nH]c3ccccc23)n1CC,.,89*,0.9,.,14,0.1
O=C(NC1CCCCCCC1)c1c(O)c2ccccc2[nH]c1=O,0,14,0.9,.,5,0.9
Cc1cccc2cc(C(c3nnnn3CC3CCCO3)N3CCCc4ccccc43)c(=O)[nH]c12 (stereo not drawn),28,28,0.4,-32,56*,0.7
O=C(CCSc1nnc2ccccn12)Nc1ccc2c(c1)OCO2,-9,.,.,.,.,.
COc1ccccc1N1CCN(C(=O)c2cc(C3CC3)on2)CC1,.,81*,0.2,4,77*,0.2
CC(O)/C=C/c1cccc[n+]1C (stereo not drawn),.,2,1.1,2,-8,1
COC(=O)C1=C(C)n2nnnc2NC1c1cc2ccccc2o1 (stereo not drawn),-76,43,0.6,.,43,0.6
Cc1ccc(C)c(CN2CCCN(C(=O)Cn3ncc4c3-c3ccccc3OC4)C2)c1,1,79*,0.4,-5,56*,0.2
CCc1cccc(C)c1NC(=O)CSc1ncn[nH]1,7,17,0.9,-8,13,0.8
COC(=O)c1ccccc1NC(NC(=O)c1ccco1)C(=O)c1ccc(C)cc1 (stereo not drawn),6,18,0.4,21,58*,0.8
c1ccc2c(c1)ncn2-c1ccc(-c2ccnc(-c3ccncc3)n2)cc1,23,86*,0.1,40,87*,0.1
Cc1nnc(NC(=O)C2CCCCC2)s1,-37,41,0.9,.,5,0.6
COc1ccc(C2c3c(-c4cc(Cl)c(C)cc4O)n[nH]c3C(=O)N2Cc2cccnc2)cc1OC (stereo not drawn),5,86*,0.1,-9,93*,0.1
COc1ccc(NC(=O)CSc2nnc(-c3ccccc3C)n2N)cc1OC,.,-3,0.8,-6,20,1
CC(C)C(=O)Nc1ccc(C(=O)N2CCN(C(=O)c3ccco3)CC2)cc1,-8,9,0.9,17,12,0.9
SMILES,E-sel TNF inh,CYP2C19 inh,CYP2C9 act,cytoskel mod,CYP2C9 inh,CYP2C19 activ
O=C(Nc1nc(-c2ccncc2)cs1)c1ccco1,.,97*,0.2,13,76*,0
O=C(Cc1cccs1)Nc1nnc(SCc2cccc3ccccc23)s1,15,.,.,.,.,.
CNc1nc(N)c(C(=O)Nc2cc(C)on2)s1,11,.,.,.,.,.
Cc1cccc(C2Nc3ccccc3C(=O)N2c2ccccc2)n1 (stereo not drawn),.,71*,0.3,-12,70*,0.3
O=C(/C=C/c1cccs1)c1cc(Br)ccc1OC(=O)N1CCOCC1,4,.,.,.,.,.
O=C(c1ccc(F)cc1)C(CN1CCOCC1)c1ccccc1 (stereo not drawn),44,59*,0.9,-3,12,0.4
